# In the library only some 19% were active in any assay of this set; here they are far more common.
# DT40 TDP1 CPT – DT40-hTDP1 cell growth loss with CPT | chicken DT40 Tdp1-/-;hTDP1 cells + 20 nM CPT, ATP luminescence, 48 h | Potency, µM (titrated, usually from 46.2 µM), inactives show at the highest dose activity change, negative = growth inhibition, usual class: inhibitors | hit rate 12% among 420,000 | AID 686979; further: potency means the concentration at half of the fitted maximal effect; on the % scale 0 is the no-effect control and ±100 the full control effect; nearly all actives have a fitted effect of over 55% in size
#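 Chicken DT40 Tdp1-/- cells complemented with human TDP1, 400 cells/well, exposed to compounds plus 20 nM camptothecin for at least 48 h at 37 C; viability read as ATP content by CellTiter-Glo luminescence.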
# Chronic BCR inh – blocks chronic active B-cell receptor signaling | ABC-DLBCL IkBa-CBG/CBR reporter, luminescence ratio, 4 h | Potency, µM (series often up to 46.1 µM), for inactives: top-dose activity change, negative = inhibition, actives largely listed as inhibitors | hit rate 0.05% among 340,000 | AID 493014; active means well fitted inhibition curve with a large enough effect in the signal ratio, with a control signal flat, not every such curve was filed as active; inconclusive means small, poorly fitted or top-dose-only effect, or effect the other way, or a change in a side signal; the % refers to the signal ratio;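 further: potency means the concentration at half of the fitted maximal effect; plate controls were basal doxycycline-induced cells for no effect and cells given 10 µM MG132 for full effect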
#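 Cell line TMD8 (human ABC DLBCL), stably expressing tet-inducible CBG68-IkBa fusion and CBR; IMDM/0.5% FBS; cpd up to 46 uM; dox induction, 4 h, 37C/5% CO2; dual luminescence; green/red ratio; MG132 control.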
# TDP1 cell noCPT – qHTS for Inhibitors of human tyrosyl-DNA phosphodiesterase 1 (TDP1): qHTS in cells in absence of CPT | DT40 Tdp1-/- hTDP1 cells, no CPT, ATP luminescence, 48 h | Potency, µM (doses to about 46.2 µM), without a hit: at the highest dose activity change, negative = growth inhibition, actives largely listed as inhibitors | hit rate 15% among 420,000 | AID 686978, 2013; further: potency means the concentration at half of the fitted maximal effect; on the % scale 0 is the no-effect control and ±100 the full control effect; nearly all actives have a fitted effect of over 55% in size
#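 Seeded 400 DT40-hTDP1 cells/well (vehicle DMSO, no 20 nM CPT); pinned compounds; ≥48 hr at 37 °C; CellTiter-Glo luminescence as viability measure.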
# MCF10A rereplic – induces DNA re-replication in MCF 10a normal breast cells; MCF 10A DNA re-replication, Hoechst nuclear intensity, 48 h; Potency, µM (doses to about 46.1 µM), without a hit: top-dose activity, positive = re-replication, most hits filed as activators; hit rate 2.9% among 350,000; further: potency means the concentration at half of the fitted maximal effect; % of control where 0% means no effect; nearly all actives have a fitted effect of over 50% in size
# SW480 rerep – inducers of DNA re-replication in SW480 colon cancer cells. SW480 DNA re-replication, Hoechst DNA content imaging, 48 h. Potency, µM (titrated, usually from 46.1 µM), for the others: top-dose re-replication activation, actives largely listed as activators. hit rate 1.8% among 340,000; further: potency means the concentration at half of the fitted maximal effect; % of control where 0% means no effect; nearly all actives have a fitted effect of over 55% in size
#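 SW480 cells exposed to compounds for 48 hr at 37 C, 5% CO2, then Hoechst-stained 40 min. Nuclear DNA content imaged by fluorescence scanning (405 nm excitation, 500-530 nm emission); re-replication scored as increased high-intensity nuclei.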
# IL1B secr inh – inhibitors of inflammasome signaling (IL-1 beta secretion) | hit rate 4.7% among 360,000 | THP-1 LPS/ATP IL-1B secretion, AlphaLISA, 16 h; hits give low values | activity change, % at 57.5 µM | AID 743279; in the data active means activity change below about -50%; inconclusive means mostly about -30% to -49%; further: on the % scale 0 is the no-effect control and ±100 the full control effect
#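 Secreted IL-1B measured by AlphaLISA bead assay after 16 h compound exposure of THP-1 cells; compounds (final up to 57.5 uM) added 1 h before LPS (250 ng/mL) and ATP (1.25 mM) stimulation; lower signal means less secretion.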
# Starred values were filed as active, the others as inactive; ? = inconclusive; nt = no result given; ! = a repeat was not active; [ ] = dose if it differs, or a comment. Unless noted, the call rests on the fitted dose curve; in most records, active means well fitted curve in the direction sought with a large enough effect; inconclusive means small, poorly fitted or top-dose-only effect, or another doubt; inactive means no such curve, though single readings can be large; an effect the other way counts as inactive or inconclusive.
SMILES,DT40 TDP1 CPT,Chronic BCR inh,TDP1 cell noCPT,MCF10A rereplic,SW480 rerep,IL1B secr inh
Cc1nnc(NC(=O)c2cccn(Cc3ccccc3F)c2=O)s1,3%,nt,-1%,nt,nt,nt
CCOC(=O)c1ccccc1NC(=O)N(Cc1ccc(CC)cc1)Cc1cn[nH]c1-c1ccc(OC)cc1,?,nt,15µM*,nt,nt,nt
COC(=O)C1=C(c2ccc(F)cc2OCc2ccccc2)C[C@@H]2CC[C@H]1N2C(=O)NC1Cc2ccccc2C1,?,?,26µM*,?,3%,-20
O=C(CN1CC(c2ccccc2)CC1=O)Nc1ccc(F)cc1 (configuration not stated),2.9µM*,0%,-15%,0%,8%,-23
CN(C)c1nc(OCCNC(=O)COc2ccc(Cl)cc2Cl)nc(N2CCCCC2)n1,9.2µM*,-2%,12µM*,?,3%,-19
CCn1cc2nc(SCc3cccc(C(F)(F)F)c3)n(Cc3ccc(OC)cc3)c(=O)c2n1,21µM*,nt,15µM*,nt,nt,nt
O=C(CN1CC(c2ccccc2)CC1=O)Nc1cccc(F)c1 (configuration not stated),3%,2%,-6%,0%,-16%,?
C[C@H]1O[C@@H](O[C@H]2[C@@H](O)C[C@@H](O[C@H]3[C@@H](O)C[C@H](O[C@H]4CC[C@@]5(C)[C@H](CC[C@@H]6[C@@H]5CC[C@]5(C)[C@@H](C7=CC(=O)OC7)CC[C@]65O)C4)O[C@@H]3C)O[C@@H]2C)C[C@H](O)[C@@H]1O,0.32µM*,nt,0.11µM*,nt,nt,nt
Cc1cc(OCC(=O)N2CCC(C(=O)O)(c3ccccc3)CC2)c2c(C)c(C)c(=O)oc2c1,-1%,-7%,-1%,16%,-8%,18
CCOC(=O)NC(C)(C)Cc1ccc(Cl)cc1,5%,nt,?,nt,nt,nt
COc1ccc([C@H]2CC(=O)C=C(c3ccc4c5c(cccc35)CC4)C2)cc1,?,0%,?,?,0%,-7
O=c1c2ccccc2nc(-c2ccccc2)n1-c1ccccc1O,?,?,?,-1%,2%,45
CC1([N+](=O)[O-])COP(=O)(Nc2ccc(Cl)cc2)OC1 (configuration not stated),?,nt,?,1%,-4%,-1
CC(C)=CC1C(C(=O)OCN2C(=O)C3=C(CCCC3)C2=O)C1(C)C (configuration not stated),-28%,nt,-23%,2%,-2%,nt
C[n+]1c2cc(N)ccc2cc2ccc(N)cc21,3.7µM*,nt,2.9µM*,3%,-158%,-108*
C[n+]1c2cc(N)ccc2cc2ccc(N)cc21 (tested in a mixture with another compound),2.1µM*,nt,1.8µM*,nt,nt,nt
Cc1occc1C(=O)Nc1cccc(-c2nc(CNC(=O)c3cccc(C#CC(C)(C)O)c3)c(C)o2)c1,-4%[9.04 µM],nt,21µM*,nt,nt,nt
COC(=O)C1=C(c2ccc3ccccc3c2)C[C@@H]2CC[C@H]1N2C(=O)N1CCC(O)CC1,?,-7%,?,-12%,-2%,19
C=CC1CN2CCC1CC2C(OC(C)=O)c1ccnc2ccc(OC)cc12 (configuration not stated),-1%,-3%,-8%,-2%,1%,-16
CC(C)(C)N1C(=O)NC(=O)/C(=C\c2ccc3c(c2)CCN3CCCCl)C1=O,3%,-2%,?,4%,-42%,52
C=CCC1(CCCCC)C(=O)NC(=S)NC1=O,4%,nt,-20%,11%,0%,15
Cc1ccsc1C(=O)C1CCCN(Cc2cc(C(C)C)n[nH]2)C1 (configuration not stated),6%,-9%,?,-4%,-40%,0
CCCOC(=O)COc1cc(C)cc2oc(=O)c3c(c12)CCC3,-2%,0%,5%,7%,?,52
C=CCN1CC[C@]23c4c5ccc(O)c4O[C@@H]2C(=O)CC[C@]3(O)[C@H]1C5,-3%,nt,-11%,nt,nt,nt
COc1ccc(/C=C2/C(=O)NC(=O)N(Cc3ccco3)C2=O)cc1,nt,2%,nt,nt,nt,nt
SMILES,DT40 TDP1 CPT,Chronic BCR inh,TDP1 cell noCPT,MCF10A rereplic,SW480 rerep,IL1B secr inh
Cc1ccc(Cn2nc(C)c(NC(=O)c3cc(-c4ccc(F)cc4)on3)c2C)cc1,10µM*,nt,7.3µM*,nt,nt,nt
O=C(COc1ccc(Cl)cc1Cl)Nc1ccc(CN2CCCCC2)cc1,-2%,8%,-30%,?,-30%,-18
CC(C)CC(N)c1csc(NC(=O)Nc2ccccc2-c2ccccc2)n1 (configuration not stated),23µM*,nt,18µM*,nt,nt,?
CCCOc1ccc(C(=O)Nc2ccc(-c3cc4ccccc4oc3=O)c(C)c2)cc1,10µM*,nt,5.2µM*,nt,nt,nt
Cc1ccc(OCCOc2cccc(C=C3C(=O)NC(=O)NC3=O)c2)c(C)c1,?,?,?,12%,15%,2
Cc1ncoc1C(=O)NCC1=C(c2ccc(S(C)(=O)=O)cc2)C[C@@H]2CC[C@H]1N2CCOc1ccccc1,3%,nt,?,nt,nt,11
Cc1ccc(C)c(N2CCN(c3nc4ccc(Cl)cc4n4cnnc34)CC2)c1,18µM*,nt,16µM*,nt,nt,nt
O=C(Cc1ccccc1)c1ccccn1,?,nt,?,10%,-2%,0
COC(=O)C1=C(c2ccc(F)cc2F)C[C@@H]2CC[C@H]1N2C(=O)NCc1ccc(C(F)(F)F)cc1,?,1%,21µM*,-9%,0%,?
Cc1ccc(CNC(=O)c2ccc(Nc3nc4ccccc4n4nnnc34)cc2)cc1,?,nt,15µM*,nt,nt,nt
CCCCn1nnnc1C(c1ccnc2ccccc12)N1CCC2(CC1)C(=O)NCN2c1ccccc1 (configuration not stated),16µM*,nt,?,nt,nt,-14
CC(C)CN1CCC2(CC1)CCN(S(C)(=O)=O)CC2,?,nt,9%,nt,nt,nt
O=C(c1ccc(-c2ccccc2)cc1)C1CCCN(Cc2ccn[nH]2)C1 (configuration not stated),?,-13%,?,3%,-1%,-25
N#Cc1ccc(CN2CC[C@@]3(CCCN(C(=O)Oc4ccccc4)C3)C2)cc1,-1%,nt,?,nt,nt,nt
COc1cccc(CSc2nc(-c3ccccc3OC)nc3c2Cc2c(CO)cnc(C)c2O3)c1,5.8µM*,nt,3.7µM*,nt,nt,nt
Cc1cc(O)c2c3c(c(=O)oc2c1)CCC(C)C3 (configuration not stated),15µM*,?,12µM*,?,-1%,0
